Compounds with a hit are over-represented: about 2.3% of the library has one in this group of screens.
Mcl1-Noxa inh – disrupts binding of human Mcl-1 to Noxa peptide. inhibition, % at 21.7 µM. AID 1022. TR-FRET Mcl-1/Noxa peptide binding, 2 h. Q07820. 220,000 tested, 1.5% active;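 active means compounds that cut the protein-peptide binding signal by more than 50% relative to plate controls in a single-dose test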;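 further: His-tagged Mcl-1 with rhodamine Noxa BH3 peptide and terbium anti-His antibody; 0% = Mcl-1 plus Noxa peptide wells and 100% = peptide-only wells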
GLD-1 RNA inh – GLD-1-TGE RNA interaction inhibition (C. elegans); Q17339; purified GLD-1 + fluorescein TGE RNA, fluorescence polarization; inhibition, % at 5.96 µM; 320,000 tested, 0.44% active; AID 2280;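 active means percent inhibition above a per-plate cutoff, the plate mean of test compounds plus 3 SD, cut at about 30% in these data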;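 further: 0% = DMSO wells with GLD-1 and probe and 100% = wells lacking GLD-1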
Target sequence (Q17339 whole entry, looked up): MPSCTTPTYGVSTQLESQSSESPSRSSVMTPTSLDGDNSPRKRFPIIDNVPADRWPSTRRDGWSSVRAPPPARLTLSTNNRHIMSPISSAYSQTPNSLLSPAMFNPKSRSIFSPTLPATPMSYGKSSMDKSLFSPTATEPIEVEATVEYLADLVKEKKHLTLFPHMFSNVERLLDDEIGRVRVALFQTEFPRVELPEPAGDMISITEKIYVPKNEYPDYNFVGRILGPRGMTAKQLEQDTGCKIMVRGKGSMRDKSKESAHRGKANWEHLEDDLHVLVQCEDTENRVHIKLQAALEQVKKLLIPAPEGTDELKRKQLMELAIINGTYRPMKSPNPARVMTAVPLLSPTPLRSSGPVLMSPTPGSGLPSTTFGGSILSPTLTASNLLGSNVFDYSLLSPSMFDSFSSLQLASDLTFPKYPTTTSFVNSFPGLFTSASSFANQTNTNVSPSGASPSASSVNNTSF
Mcl1-Bid inh – disrupts binding of human Mcl-1 to Bid peptide; Q07820; TR-FRET Mcl-1/Bid-Dy647 peptide binding, 1536-well; inhibition, % at 21.7 µM; 220,000 tested, 0.97% active; AID 1021;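 active means compounds that cut the binding signal by more than half at the single screening dose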;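 further: His-tagged Mcl-1 with europium anti-His antibody binding Bid BH3 peptide; 0% = Mcl-1 plus peptide wells and 100% = peptide-only wells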
Bcl-xL primary – blocks human Bcl-xL binding to Bim BH3 peptide; 320,000 tested, 0.7% active; Q07817; GST-Bcl-xL / FITC-Bim BH3 peptide fluorescence polarization; inhibition, % at 10.9 µM;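 active means inhibition above the mean of all tested compounds plus 3 SD, cutoff set per campaign, cut at about 30% in these data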;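 further: 0% = DMSO wells and 100% = unlabeled Bim-BH3 peptide competitor; inhibitors lower millipolarization by displacing the labeled peptide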
Bim-Mcl-1 – human Bim-Mcl-1 interaction inhibition; AID 1009; Bead-based flow cytometry, Bim peptide-Mcl-1 binding; 190,000 tested, 0.1% active; inhibition, % at 10 µM; in the data active means inhibition above about 40%;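 further: 0% = no compound tracer wells and 100% = peptide blocker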
MCL1-BIM inh – MCL1-BIM-BH3 interaction inhibition (human); Q07820; GST-MCL1 / FITC-Bim-BH3 fluorescence polarization; inhibition, % at 10.9 µM; 320,000 tested, 0.68% active; AID 2057;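 active means inhibition above the mean inhibition of all tested compounds plus 3 SD, set per campaign, cut at about 40% in these data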;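 further: 0% = DMSO wells and 100% = unlabeled Bim-BH3 peptide control; higher means more loss of mP so more displacement of Bim peptide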
* hit, by the source's call; x = not tested or not shown.

SMILES	Mcl1-Noxa inh	GLD-1 RNA inh	Mcl1-Bid inh	Bcl-xL primary	Bim-Mcl-1	MCL1-BIM inh
COC(=O)[C@H](Cc1ccc(O)cc1)NC(=O)Cn1cnc2c(OCc3ccccc3)ncnc21	x	2	x	x	x	x
Cc1ccc(C(=O)NNc2c3ccccc3nc3ccccc23)cc1	81*	7	12	16	x	17
Clc1ccc2c(N/N=C/c3ccc(Br)cc3)ccnc2c1	42	9	45	-1	4	-1
CCOC(=O)C1CCN(C(=O)C2CCC(=O)N(CC3CCCCC3)C2)CC1 (centres undefined)	x	2	x	-1	x	3
CN(CC(=O)Nc1cccc(F)c1)C(=O)Cn1cnc2c1c(=O)n(C)c(=O)n2C	x	4	x	-13	x	-28
CC1Oc2cc3oc4c(O)c(O)ccc4c(=O)c3c(O)c2C1(C)C (centres undefined)	x	31*	x	10	x	13
O=C1NN(c2ccccc2)C(=O)/C1=C/c1ccc(Sc2cccc3ccccc23)o1	51*	4	-41	7	-3	13
O=[N+]([O-])c1ccc2c(c1)nc(CO)n2Cc1ccccc1	x	-6	x	1	x	-2
O=C(CN1CCN(c2ccc(O)cc2)CC1)Nc1cc(S(=O)(=O)N2CCCCC2)ccc1Cl	69*	3	-60	25	1	22
Cc1ccc2cc3c(N)c(C(=O)N4CC(=O)Nc5ccccc54)sc3nc2c1	58*	-12	8	-6	0	-19
COc1ccc(C)cc1-n1nnnc1SC/C(O)=C(\C#N)c1nc2ccccc2[nH]1	12	-8	-37	3	-13	-1
CCN(CC)c1ccc(NC(=O)CCCCCN2C(=O)c3ccccc3C2=O)cc1	63*	0	-2	7	0	7
Oc1ccc(N2CCN(c3ncnc4sc(-c5ccccc5)cc34)CC2)cc1	87*	x	15	x	2	x
CCN1CCN(c2nc(-c3cccnc3)nc3ccccc23)CC1	66*	0	39	7	13	4
COc1ccc(/C=C(\NC(=O)c2ccco2)C(=O)NC(Cc2ccccc2)C(=O)O)cc1 (centres undefined)	x	4	x	4	x	2
COc1cc(/C=N/NC(=O)c2cc(-c3ccco3)nc3ccccc23)cc(OC)c1O	82*	2	-23	6	x	11
O=C1N/C(=N\N=C\c2ccc3ncccc3c2)SC1Cc1ccc(SC(F)F)cc1 (centres undefined)	13	-11	52*	3	-3	4
COc1ccc(NS(=O)(=O)c2ccc(NC(=S)NC(=O)/C=C/c3ccccc3)cc2)nn1	58*	4	-33	4	-10	2
CN(CC(=O)Nc1ccccc1C(F)(F)F)C(=O)C1CCN(S(=O)(=O)c2ccc3c(c2)OCCO3)CC1	x	7	x	-6	x	-18
N#Cc1c(-c2ccco2)c2c([nH]c1=S)CCCC2	59*	0	1	14	-3	17
COc1cc(C#CC#CCN2CCCCC2)ccc1O	51*	-5	8	0	-1	10
CCN(CC)c1ccc2c(Cl)cc(=O)oc2c1	12	-5	17	12	-3	5
O=C(NC1CCN(C(=O)Nc2ccc(F)cc2)CC1)c1ccc(F)cc1	x	-3	x	-1	x	0
Cn1c2c(c(=O)n(C)c1=O)C(NS(=O)(=O)c1ccccc1)(C(F)(F)F)C(=O)N2 (centres undefined)	51*	5	-95	6	0	7
NS(=O)(=O)c1cc2c(cc1Cl)NC(Cc1ccccc1)NS2(=O)=O (centres undefined)	-6	-83	97*	-59	x	-74
SMILES	Mcl1-Noxa inh	GLD-1 RNA inh	Mcl1-Bid inh	Bcl-xL primary	Bim-Mcl-1	MCL1-BIM inh
CC(=O)SC(C[N+](=O)[O-])c1cn(C(C)=O)c2ccccc12 (centres undefined)	59*	2	15	7	-6	16
O=C(Nc1ccccc1)c1sc(N2CCOCC2)nc1-c1ccccc1	-6	-1	2	4	-4	7
COc1ccc(C)cc1NC(=O)CN1C(=O)COc2ccc(S(=O)(=O)N3CCC(C)CC3)cc21	x	-2	x	-2	x	1
O=c1oc(-c2cccnc2)nc2ccccc12	4	3	8	0	0	-7
O=C(CCN1C(=O)/C(=C/c2cccc(Br)c2)SC1=S)NNC(=O)c1cccnc1	46	-8	67*	-6	7	5
O=C(N/N=C/c1ccc(O)cc1)c1cccc(N/N=C/c2ccc(O)cc2)c1	80*	0	-31	10	x	3
O=C(COC(=O)C1CC1)Nc1ccc(S(=O)(=O)N2CCOCC2)cc1	x	2	x	x	x	x
O=C(N=Nc1c(O)[nH]c2ccccc12)c1cc(NS(=O)(=O)c2cccs2)cc(NS(=O)(=O)c2cccs2)c1	57*	-2	-33	2	3	1
CNc1ccc(Br)cc(C(=O)/C=C/c2cccc(Cl)c2Cl)c1=O	106*	x	92*	x	0	x
O=C1CC(NS(=O)(=O)c2cccnc2)CN1c1ccc(Cl)cc1 (centres undefined)	x	7	x	-1	x	-8
O=C(Nc1nc2c(s1)CN(Cc1ccccc1)CC2)c1cccc(S(=O)(=O)N2CCc3ccccc32)c1	-26	29	-68	55*	0	61*
COc1ccc(C(C)=O)cc1COC(=O)c1ccc(OCc2c(C)noc2C)cc1	-80	2	52*	3	7	-2
COc1ccc(-c2ccc(/C=C3/C(=N)N4C(C)=CSC4=NC3=O)o2)c([N+](=O)[O-])c1	59*	2	17	13	-1	8
COC(=O)C(Cc1ccccc1)NC(=O)c1ccc(C)cc1 (centres undefined)	19	-4	-29	5	-3	14
O=C(c1cc(=O)c2ccccc2o1)N1CCN(c2cccc(Cl)c2)CC1	8	1	-8	0	2	1
FC(F)(F)c1ccc(/C=N/N2CCN(Cc3cccc4ccccc34)CC2)cc1	-5	1	-71	-2	0	1
CCNc1ccc2c(Cl)cc(=O)oc2c1	1	-2	97*	0	-1	-8
Cc1ccccc1-n1c(C)cc(/C=N/Nc2ccc([N+](=O)[O-])cn2)c1C	11	-14	-40	-47	0	-85
S=C(NNc1ccnc2cc(Cl)ccc12)Nc1ccccc1Cl	62*	-5	-35	5	-3	-1
CCOC(=O)c1sc2nc(C(C)C)c3c(c2c1N)CCC3	4	9	-46	2	-3	6
Cc1cccc(Nc2nc3c(S(=O)(=O)c4ccccc4)nnn3c3ccccc23)c1	-41	-5	57*	-10	-2	-14
COc1ccc(CN2C(=O)/C(=C/c3ccc(-c4ccc(Cl)c(C(=O)O)c4)o3)SC2=S)cc1	92*	x	99*	x	13	x

Assay outcomes as filed in PubChem BioAssay.
